Results as given in ChEMBL document CHEMBL1201862, “PubChem BioAssay data set” (2004).
Among all 57,000 sequences or so, about 4,300 (7.5%) were called active. Cut-off read from the data, not from the text of the source: active = GI50 up to about 1.1 µM and inactive = higher. These entries were drawn from the full list. Potency and affinity values are given separately.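 Test compounds were applied to cells in 96-well plates for 48 hours at 5 doses. GI50 marks 50% less growth.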

Each substance was assayed on HT-29 (assay: NCI tumour cell line growth inhibition, 48 h).
For “cis-Bis[[(trimethylsilyl)methyl]amino]tetrachloroplatinum(IV), CHEMBL2146191”, the GI50 was 4.11 µM.
Work on “[Bis(aminomethyl)pentamethylenesilane]tetrachloropaltinum(IV), CHEMBL2146204” yielded a GI50 of 1.57 µM.
“[Bis(aminomethyl)tetramethylenesilane]tetrachloropaltinum(IV), CHEMBL2146189” showed a GI50 of 4.9 µM.
For “[Bis(aminomethyl)pentamethylenesilane]dichloropaltinum(II), CHEMBL2146202”, the GI50 was 3.19 µM.
With CISPLATIN, CHEMBL11359 the GI50 was 7.93 µM.
In the case of “[Bis(aminomethyl)dimethylsilane]dichloroplatinum (II), CHEMBL2146201”, the GI50 is reported as 18.1 µM.
In the case of “[Bis(aminomethyl)dimethylsilane]tetrachloroplatinum(IV), CHEMBL2146190”, the GI50 is reported as 5.28 µM.
“[Bis(aminomethyl)ethylmethylsilane]tetrachloroplatinum(IV), CHEMBL2146192” was tested, and the GI50 was 1.57 µM.
In the case of “mu-(1,7-nanodiamine-N,N')bis-(cis-aminedichloroplatimum (II)), CHEMBL2146215”, the GI50 is reported as 42.7 µM.
Work on “[Bis(aminomethyl)tetramethylenesilane]dichloropaltinum(II), CHEMBL2146205” yielded a GI50 of 16.2 µM.
Substance “[Bis(aminomethyl)diethylsilane]tetrachloroplatinum(IV), CHEMBL2146203” has a GI50 of 2.06 µM.
